Among the data in PubChem BioAssay are composite z-score and z-score values, retold here.

Active and inactive are the calls of the source.

A short description of assay [1]: compounds binding Alexa647 anti-His antibody – biochemical, small-molecule microarray, 635 nm fluorescence, artefact control for SMM control protein annotation, primary screen (AID 1128).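 Also: score merges feature fluorescence with signal-to-noise for each printed compound spot.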 To be noted: higher = more signal.
Assay [2] concerns Human papillomavirus type 1a E7 protein (residues 1-88). In words: HPV1a E7 small-molecule binders, primary screen, biochemical, small-molecule microarray, residues 1-88, 635 nm (AID 1129). As to conditions: small-molecule microarray binding, fluorescence 635 nm; higher = more signal.
For assay [3], the target named is Focal adhesion kinase 1 (Homo sapiens) (UniProt Q05397). In words: PTK2 protein binding on printed compound slides – biochemical, small-molecule microarray, 635/667 nm fluorescence, BSA, DTT, primary screen (AID 1130).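 Also: composite of spot emission at 667 nm and signal to noise over triplicate slides.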 To be noted: 635 nm fluorescence, higher = more signal.
Assay [4] relates to Fibrinogen (Alexa647-labelled). In words: Alexa647-fibrinogen binding to printed small molecules – biochemical, small-molecule microarray, 635/667 nm fluorescence, artefact control for SMM control-protein annotation, profiling panel (AID 1131).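 Also: z-score merges 667 nm fluorescence with per-spot signal-to-noise over triplicate slides.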 To be noted: fibrinogen-A647 binding fluorescence, higher = more signal.
In assay [5] the target is Follistatin (Homo sapiens) (UniProt P19883). In words: FST protein binding to printed compounds – biochemical, small-molecule microarray, 635/667 nm fluorescence, primary screen (AID 1132). To be noted: 635 nm fluorescence, higher = more signal.
In assay [6] the target is Fibroblast growth factor 2 (Homo sapiens) (UniProt P09038). In words: basic fibroblast growth factor binding to printed compounds – biochemical, small-molecule microarray, 635/667 nm fluorescence, primary screen (AID 1133). As to conditions: FGF2, fluorescence 635/667, higher = more signal.
A short description of assay [7]: JC-1 mitochondrial potential readout, lung cancer cells – cell-based, A549, JC-1 fluorescence, basal, 24 h, 100 nL, profiling panel (AID 1138).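 Also: A549 lung adenocarcinoma cells under basal conditions with no added stimulus; test concentration not given here.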 As to conditions: higher = more signal.
The next assay deals with Lefty1. The assay can be described thus: Lefty1 protein binding to printed compounds – biochemical, small-molecule microarray, 635/667 nm fluorescence, primary screen (AID 1139). To be noted: fluorescence 635/667, higher = more signal.
Assay [8] has as its system wheat germ agglutinin (Triticum aestivum), Alexa647-labelled. In words: Alexa647-WGA lectin binding to printed small molecules – biochemical, small-molecule microarray, 635/667 nm fluorescence, artefact control for SMM control-protein annotation, profiling panel (AID 1140).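 Also: score merges 667 nm feature emission with signal to noise over triplicate slides.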 To be noted: WGA-A647 binding, 635 nm fluorescence, higher = more signal.
For assay [9], the target named is Luciferin 4-monooxygenase (Photinus pyralis) (UniProt P08659). In words: inhibition of purified Photinus pyralis luciferase – biochemical, luminescence, purified enzyme, 2006 set, primary screen (AID 1141).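 Also: cell-free assay with purified firefly luciferase at 100 ng per well in PBS; test concentration not given here.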 As to conditions: purified firefly luciferase, SteadyGlo luminescence, 30 min; higher = more signal, called active from +8 up or from −8 down.
Luciferin 4-monooxygenase (Photinus pyralis), sequence (P08659 whole entry, looked up): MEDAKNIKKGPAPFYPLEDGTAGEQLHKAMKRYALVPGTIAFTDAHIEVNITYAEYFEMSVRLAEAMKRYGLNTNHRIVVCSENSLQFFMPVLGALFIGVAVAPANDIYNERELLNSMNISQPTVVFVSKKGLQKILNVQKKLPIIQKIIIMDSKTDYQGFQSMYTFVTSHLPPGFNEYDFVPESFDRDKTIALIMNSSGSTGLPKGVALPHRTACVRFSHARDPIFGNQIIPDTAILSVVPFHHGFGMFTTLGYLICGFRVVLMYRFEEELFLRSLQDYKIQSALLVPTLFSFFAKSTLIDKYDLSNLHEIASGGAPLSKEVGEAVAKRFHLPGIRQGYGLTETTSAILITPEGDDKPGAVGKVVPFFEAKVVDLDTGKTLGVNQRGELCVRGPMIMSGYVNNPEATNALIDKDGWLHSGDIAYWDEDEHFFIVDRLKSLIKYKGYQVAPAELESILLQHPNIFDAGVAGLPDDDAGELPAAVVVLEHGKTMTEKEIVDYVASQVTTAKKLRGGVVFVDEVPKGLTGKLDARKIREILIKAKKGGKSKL

Focal adhesion kinase 1 (Homo sapiens), sequence (Q05397 whole entry, looked up): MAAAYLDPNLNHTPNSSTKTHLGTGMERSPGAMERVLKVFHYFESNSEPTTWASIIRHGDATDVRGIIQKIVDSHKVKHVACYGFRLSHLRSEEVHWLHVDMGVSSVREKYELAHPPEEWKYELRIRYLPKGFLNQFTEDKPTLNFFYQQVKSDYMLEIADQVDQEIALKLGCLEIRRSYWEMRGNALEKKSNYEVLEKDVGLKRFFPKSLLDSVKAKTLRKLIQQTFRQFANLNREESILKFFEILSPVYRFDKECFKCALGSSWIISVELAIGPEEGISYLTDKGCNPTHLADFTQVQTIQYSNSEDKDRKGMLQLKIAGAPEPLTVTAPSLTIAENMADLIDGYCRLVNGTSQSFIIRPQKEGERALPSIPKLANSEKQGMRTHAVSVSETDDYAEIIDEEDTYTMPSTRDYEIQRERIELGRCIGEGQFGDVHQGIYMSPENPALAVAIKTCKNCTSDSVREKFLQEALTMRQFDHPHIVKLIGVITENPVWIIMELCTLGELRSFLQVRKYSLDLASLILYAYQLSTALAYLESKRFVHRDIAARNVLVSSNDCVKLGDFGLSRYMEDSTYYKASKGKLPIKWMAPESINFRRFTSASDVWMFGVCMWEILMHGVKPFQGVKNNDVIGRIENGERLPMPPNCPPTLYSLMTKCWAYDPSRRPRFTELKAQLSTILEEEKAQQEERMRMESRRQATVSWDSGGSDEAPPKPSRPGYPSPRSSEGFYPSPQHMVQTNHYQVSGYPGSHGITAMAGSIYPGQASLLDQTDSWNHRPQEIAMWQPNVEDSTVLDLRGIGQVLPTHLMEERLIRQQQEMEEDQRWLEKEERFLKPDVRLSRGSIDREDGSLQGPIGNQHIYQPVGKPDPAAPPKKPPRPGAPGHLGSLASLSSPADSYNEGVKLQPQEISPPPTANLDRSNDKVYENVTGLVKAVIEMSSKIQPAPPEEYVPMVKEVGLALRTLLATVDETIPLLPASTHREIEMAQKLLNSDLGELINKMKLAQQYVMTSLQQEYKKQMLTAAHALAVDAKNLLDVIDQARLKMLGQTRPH
Fibroblast growth factor 2 (Homo sapiens), sequence (P09038 whole entry, looked up): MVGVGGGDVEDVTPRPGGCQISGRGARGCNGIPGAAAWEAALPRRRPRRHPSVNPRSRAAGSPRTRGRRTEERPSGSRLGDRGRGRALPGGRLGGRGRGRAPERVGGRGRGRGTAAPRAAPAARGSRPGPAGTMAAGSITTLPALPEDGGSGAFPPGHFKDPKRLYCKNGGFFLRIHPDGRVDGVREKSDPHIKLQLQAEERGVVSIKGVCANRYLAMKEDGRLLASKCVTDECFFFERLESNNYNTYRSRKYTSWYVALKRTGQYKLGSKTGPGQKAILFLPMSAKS
Follistatin (Homo sapiens), sequence (P19883 whole entry, looked up): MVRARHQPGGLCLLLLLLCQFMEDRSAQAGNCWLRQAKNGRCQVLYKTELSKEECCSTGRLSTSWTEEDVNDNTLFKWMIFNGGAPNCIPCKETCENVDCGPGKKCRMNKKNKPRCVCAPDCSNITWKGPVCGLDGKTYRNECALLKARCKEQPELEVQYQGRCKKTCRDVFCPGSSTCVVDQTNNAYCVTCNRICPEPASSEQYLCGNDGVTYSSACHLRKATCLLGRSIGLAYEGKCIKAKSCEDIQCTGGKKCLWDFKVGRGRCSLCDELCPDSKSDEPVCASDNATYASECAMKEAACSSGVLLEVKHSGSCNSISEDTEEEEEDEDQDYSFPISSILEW

Consider `CCCCC(CC)C(O)C1C=CC2C(=O)N(c3ccccc3)C(=O)C2N1Nc1ccccc1F` (stereo not given), for which the composite z-score was 2.22 in assay [1]; 1.2 in assay [2]; 0.1 in assay [3]; -0.209 in assay [4]; 0.729 in assay [5]; -0.315 in [6]. Moreover, the figures for the composite z-score (with Lefty1; in assay [8]) were 0.276 and 0.357, respectively. Further, the values for the z-score in assay [7] and in assay [9] were -1.04 and 1.61 (inactive), respectively.

In the case of `C=CCC(OC(C)=O)[C@@H]1[C@@H](N(Cc2ccc(-c3ccccc3)cc2)C(=O)c2ccc(-c3ccccc3)cc2)c2cc(OCCCO)ccc2N1C(=O)c1ccc2ccccc2c1` (stereo not given in full), the composite z-score was -0.162 in assay [1]; 0.0751 in assay [2]; -0.138 in assay [3]; -0.239 in [4]; 0.707 in assay [5]; -0.193 in assay [6]. For the same molecule, the composite z-score was 0.476 in the assay on Lefty1 and -0.094 in assay [8]. Also, the z-score in [7] was 0.657; in assay [9] it was -0.424 (inactive).

Turning to `COC(=O)[C@@]1(Cc2ccccc2)[C@H]2c3cc(C(=O)N4CCCC4)n(CCc4ccccn4)c3C[C@H]2CN1C(=O)c1ccccc1`, the composite z-score was -0.295 in [1]; 1.28 in assay [2]; 1.34 in assay [3]; 1.01 in [4]; 0.758 in assay [5]; -0.28 in assay [6]. Moreover, the composite z-score was 0.0814 with Lefty1 and 1.16 in assay [8]. Moreover, the values for the z-score in [7] and in assay [9] were -0.0942 and 2.38 (inactive), respectively.

For the molecule `CCCCN1CC=CC23O[C@@H]4/C=C\CCCOC(=O)C4[C@H]2C(=O)N(CCO)[C@@H]3C1=O` (stereo not given in full), the composite z-score is 1.3 in assay [1]; 0.0166 in assay [2]; 0.101 in [3]; -1.25 in [4]; -1.03 in assay [5]; -1.33 in [6]. Also, the results for the composite z-score (in the assay on Lefty1; in assay [8]) were -0.832 and -0.724, respectively. Also, the z-score is -0.655 in assay [7] and 1.19 (inactive) in assay [9].

On to `CCCC#C[Si](O[C@H](CC)c1cn([C@H](C)c2ccccc2)nn1)(C(C)C)C(C)C`, for which the composite z-score in [1] came to 0.439; in assay [2] it was 0.625; in [3], 0.986; in [4], 0.856; in [5] it was 0.297; in assay [6] it was 0.484. For the same molecule, the composite z-score with Lefty1 is 0.23; in [8], 0.06. In addition, the z-score in [7] is 1.04; in assay [9], -1.08 (inactive).

Take `C=C[C@H](C)[C@H](OC(=O)Nc1ccc(SC)cc1)c1ccc(OCCO)cc1`: the composite z-score was determined as 0.677 in assay [1]; 1.05 in [2]; 0.0085 in assay [3]; 0.519 in assay [4]; 0.376 in assay [5]; 1.2 in assay [6]. Also, the composite z-score was found to be 0.427 with Lefty1 and 1.07 in assay [8]. Further, the z-score in assay [7] was -1.38; in [9] it was -7.94 (inactive).

As to `COC(=O)C/C=C/C[C@]1(O)C(=O)N(C)c2ccccc21`, the composite z-score in [1] is -0.0221; in assay [2] it was 0.243; in [3], 1.03; in assay [4] it was -0.0833; in assay [5], 0.721; in assay [6] it was 0.561. The composite z-score was found to be 1.17 in the assay on Lefty1 and 0.0278 in [8]. Besides, the z-score is 1.03 in [7] and -1.63 (inactive) in assay [9].

As for `COC(=O)[C@@]1(Cc2ccc(OC)cc2)[C@H]2c3cc(C(=O)N(C)C)n(Cc4ccc(C)o4)c3C[C@H]2CN1C(=O)c1ccccc1`, the composite z-score was 0.787 in assay [1]; 1.26 in [2]; 0.877 in assay [3]; 0.984 in [4]; 0.262 in assay [5]; -0.48 in assay [6]. In addition, the composite z-score in the assay on Lefty1 is -0.0198; in [8], 1.1. The z-score is 1.26 in [7] and -18.5 (active) in assay [9].

As for `COc1ccc([Si](C)(C)[C@@H]2[C@@H](CCO)O[C@]3(C(=O)N(Cc4ccccc4)c4ccc(NC(=O)[C@H](C)O)cc43)[C@H]2C)cc1`, the composite z-score was 0.888 in assay [1]; 1.21 in assay [2]; 1.04 in [3]; 0.851 in assay [4]; 1.2 in assay [5]; 0.462 in assay [6]. Moreover, the composite z-score in the assay with Lefty1 was determined as 1.29; in assay [8] it was 0.417. The z-score in assay [7] is -0.955; in assay [9], 0.265 (inactive).

Consider `[N-]=[N+]=Nc1ccccc1C[C@@]1(C(N)=O)N=C(c2ccc(OCCCO)cc2)O[C@@H]1c1ccccc1N=[N+]=[N-]`, for which the composite z-score is 1.76 in assay [1]; 1.23 in [2]; 0.0444 in assay [3]; 0.637 in assay [4]; 0.062 in assay [5]; -0.0354 in [6]. Besides, the composite z-score was -0.37 in the assay with Lefty1 and 0.0911 in assay [8]. Also, the results for the z-score in [7] and in assay [9] were -0.498 and -4.2 (inactive), respectively.

For `O=C1O[C@H](c2ccccc2)[C@H](c2ccccc2)N2[C@H]1[C@@H](C(=O)O)[C@]1(C(=O)Nc3ccc(C#CCCO)cc31)[C@H]2c1ccccc1OCCO`, the composite z-score in [1] was 0.84; in [2], 0.0764; in assay [3] it was 0.0281; in [4] it was 0.289; in [5], 0.622; in assay [6], -0.0212. In addition, the composite z-score with Lefty1 turned out to be 0.404; in assay [8] it was 0.842. Also, the figures for the z-score in assay [7] and in assay [9] were -0.689 and -0.747 (inactive), respectively.

For the molecule `COC(=O)C1=CC(CCCO)=CC(c2ccc(CN3CCCC3)cc2)N(Cc2cccc(OC(F)(F)F)c2)C=C1C(=O)OC` (stereo not given), the composite z-score in assay [1] was 1.6; in [2] it was 1.11; in assay [3] it was 0.875; in assay [4], 1; in assay [5], 0.325; in assay [6], -0.292. Further, the composite z-score in the assay with Lefty1 came out at 0.279; in assay [8] it was 1.11. Moreover, the z-score in assay [7] is 2.87; in [9], -3.06 (inactive).

In the case of `CN1C2C=C(CCCO)C(C3C(=O)N(C(N)=O)C(=O)C32)C1C1CC1` (stereo not given), the composite z-score in assay [1] was 0.352; in assay [2], 0.186; in assay [3], -0.158; in [4], 0.481; in assay [5] it was -0.0169; in assay [6], -0.148. In addition, the composite z-score in the assay on Lefty1 is 0.145; in [8], -0.123. Besides, the results for the z-score in [7] and in assay [9] were 0.771 and -0.938 (inactive), respectively.

`O=C1[C@H]2C=C(I)[C@H](C[C@@H]2OCCOCCO)[C@@]12CO2`: the composite z-score in [1] was -0.0655; in assay [2] it was 0.747; in [3] it was 0.0017; in assay [4], 0.0216; in assay [5] it was 0.697; in assay [6] it was 0.952. Further, the composite z-score in the assay on Lefty1 was 0.858; in [8], -0.12. Besides, the z-score in assay [7] is -0.43; in assay [9], 0.818 (inactive).

For the molecule `CCOC(=O)C1=C[C@@H](C(C)C)N(S(=O)(=O)c2ccc(C)cc2)[C@H]1c1ccc(C(F)(F)F)cc1`, the composite z-score in assay [1] was 0.922; in [2] it was 1.22; in assay [3] it was 0.224; in assay [4] it was 0.975; in assay [5], 0.929; in assay [6] it was 0.604. Moreover, the composite z-score turned out to be 0.895 with Lefty1 and 0.909 in assay [8]. Besides, the z-score in assay [7] was 2.67; in [9] it was 0.612 (inactive).

With `O=C(NCCN1CCOCC1)[C@@H]1c2ccccc2C(=O)N(C2Cc3ccccc3C2)[C@H]1c1ccc(CO)cc1`, the composite z-score in assay [1] was 3.03; in assay [2], 1.08; in assay [3], 0.306; in [4] it was 0.739; in assay [5], -0.506; in [6] it was 0.082. In addition, the composite z-score with Lefty1 is -0.724; in [8], -0.0583. Moreover, the z-score in assay [7] was 2.55; in [9], -1.16 (inactive).

In the case of `COC(=O)[C@@]1(Cc2ccc(OC)cc2)[C@H]2c3cc(C(=O)N4CCCC4)n(CCO)c3C[C@H]2CN1C(=O)c1ccccc1`, the composite z-score was 0.603 in assay [1]; 1.18 in [2]; 1.05 in [3]; 0.875 in [4]; 0.113 in [5]; -0.2 in [6]. Besides, the composite z-score in the assay on Lefty1 is -0.539; in [8] it was 1.03. In addition, the z-score in assay [7] is -0.117; in assay [9], 1.01 (inactive).
